# In PubChem BioAssay:
# The source made the active and inactive calls. Unless noted, the rule behind the calls is not given here.
# Tests used:
# [1] = resazurin metabolic signal in HepG2 cells – cell-based, resazurin fluorescence, 24 h, PK04 Diversity Set, profiling panel (AID 1172); settings: HepG2 viability, higher = more signal
# [2] = budding yeast growth changes without added modifier – OD600, strain BY4716, 24 h, basal condition, primary screen (AID 1173); settings: S. cerevisiae BY4716 growth, OD600, 24 h; higher = more signal, called active from +8 up or from −8 down
# [3] = viability profiling in MM1S myeloma cells – cell-based, resazurin fluorescence, basal, 24 h, PK04 Diversity Set, profiling panel (AID 1174); settings: higher = more signal, called active from +8 up or from −8 down;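 note: MM1S multiple myeloma cell line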
# [4] = target: Dihydroorotate dehydrogenase (quinone), mitochondrial (Plasmodium falciparum (isolate 3D7)) (UniProt Q08210); test: inhibition of P. falciparum DHODH – biochemical, C-terminal His tag, absorbance 600 nm, primary screen (AID 1175); settings: PfDHODH enzyme, DCIP absorbance 600 nm; higher = more signal, called active from +8 up or from −8 down;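 note: recombinant parasite enzyme with a five histidine tag at its C terminus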
# [5] = inhibition of PAO1 biofilm formation – strain PAO1, LB-PBS medium, absorbance 600 nm, primary screen (AID 1176); settings: P. aeruginosa PAO1 growth/biofilm, A600, 12 h; higher = more signal
# [6] = growth modulation of vineyard yeast isolate – strain RM11-1a, OD600, basal, 24 h, primary screen (AID 1177);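 note: cultures grown under basal conditions with no added stressor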; settings: S. cerevisiae RM11-1a growth, OD600, 24 h; higher = more signal, called active from +8 up or from −8 down
# [7] = growth of efflux-deficient E. coli DRC39 – strain DRC39, OD650, 24 h, E. coli filamentation inducers, primary screen (AID 1178);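 note: growth measured as culture turbidity by optical density at 650 nm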; settings: E. coli DRC39 acrAB, higher = more signal, called active from +8 up or from −8 down
# [8] = growth of efflux-deficient E. coli DRC39 – strain DRC39, OD650, 48 h, E. coli filamentation inducers, primary screen (AID 1179);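 note: screen aims at cell division blockers that make cells filament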; settings: E. coli DRC39 delta-acrAB growth, higher = more signal, called active from +8 up or from −8 down
# [9] = viability profiling in RPMI8226 myeloma cells – cell-based, resazurin fluorescence, basal, 24 h, PK04 Diversity Set, profiling panel (AID 1180); settings: higher = more signal;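 note: RPMI8826 multiple myeloma cell line at 5000 cells per well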
# [10] = target: E3 ubiquitin-protein ligase XIAP (Homo sapiens) (UniProt P98170); test: small molecules binding XIAP protein – biophysical, small-molecule microarray, fluorescence 635 nm, primary screen (AID 1181); settings: higher = more signal;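 note: score merges 667 nm emission and signal to noise over triplicate slides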
# [11] = tested on: XIP peptide (Xip251-270) binding; test: XIP fragment 251-270 binding compounds – biochemical, small-molecule microarray, fluorescence 635/667 nm, 0.1 µg/mL protein, primary screen (AID 1182); settings: fluorescent protein binding, 635 nm, higher = more signal, called active from +8 up or from −8 down
# XIP peptide (Xip251-270) = test: compounds binding XIP fragment 251-270 – biochemical, small-molecule microarray, fluorescence 635/667 nm, 0.5 µg/mL protein, primary screen (AID 1183); settings: fluorescence 635 nm, higher = more signal
# [12] = blood-stage malaria parasite viability loss – strain 3D7, DAPI fluorescence, 100 nL, primary screen (AID 1184);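 note: parasites grown inside human red blood cells in medium with human serum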; settings: P. falciparum 3D7 growth, 3 d, higher = more signal
# [13] = target: Homeobox protein Hox-A13 (Mus musculus) (UniProt Q62424); test: disruptors of Hoxa13 oligonucleotide interaction – biochemical, fluorescence polarization, labeled oligonucleotide, primary screen (AID 1185); settings: Hoxa13:DNA binding, 15 min, higher = more signal, called active from +8 up or from −8 down
# [14] = blockers of DNA damage checkpoint Chk1 activation – imaging, HeLa, hydroxyurea, phospho-Chk1 antibody, percent positive cells, primary screen (AID 1186); settings: hydroxyurea-induced phospho-Chk1 immunofluorescence imaging, higher = more signal
# [15] = blockers of DNA damage checkpoint Chk1 activation – imaging, HeLa, hydroxyurea, phospho-Chk1 nuclear intensity, primary screen (AID 1187); settings: hydroxyurea-induced phospho-Chk1 immunofluorescence imaging, higher = more signal
# Sequence of Homeobox protein Hox-A13 (Mus musculus) (Q62424 whole entry, looked up): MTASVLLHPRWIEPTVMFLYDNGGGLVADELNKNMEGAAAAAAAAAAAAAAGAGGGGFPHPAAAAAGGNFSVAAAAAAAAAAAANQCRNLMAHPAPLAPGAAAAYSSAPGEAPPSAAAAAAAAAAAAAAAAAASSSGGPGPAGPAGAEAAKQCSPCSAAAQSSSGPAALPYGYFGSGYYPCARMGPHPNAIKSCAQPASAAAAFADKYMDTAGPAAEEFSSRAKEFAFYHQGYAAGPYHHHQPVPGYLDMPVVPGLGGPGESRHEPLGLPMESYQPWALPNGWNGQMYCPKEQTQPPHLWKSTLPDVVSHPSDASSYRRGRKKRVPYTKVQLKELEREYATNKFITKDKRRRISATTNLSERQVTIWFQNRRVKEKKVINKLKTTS
# Sequence of E3 ubiquitin-protein ligase XIAP (Homo sapiens) (P98170 whole entry, looked up, the tested form may be a part): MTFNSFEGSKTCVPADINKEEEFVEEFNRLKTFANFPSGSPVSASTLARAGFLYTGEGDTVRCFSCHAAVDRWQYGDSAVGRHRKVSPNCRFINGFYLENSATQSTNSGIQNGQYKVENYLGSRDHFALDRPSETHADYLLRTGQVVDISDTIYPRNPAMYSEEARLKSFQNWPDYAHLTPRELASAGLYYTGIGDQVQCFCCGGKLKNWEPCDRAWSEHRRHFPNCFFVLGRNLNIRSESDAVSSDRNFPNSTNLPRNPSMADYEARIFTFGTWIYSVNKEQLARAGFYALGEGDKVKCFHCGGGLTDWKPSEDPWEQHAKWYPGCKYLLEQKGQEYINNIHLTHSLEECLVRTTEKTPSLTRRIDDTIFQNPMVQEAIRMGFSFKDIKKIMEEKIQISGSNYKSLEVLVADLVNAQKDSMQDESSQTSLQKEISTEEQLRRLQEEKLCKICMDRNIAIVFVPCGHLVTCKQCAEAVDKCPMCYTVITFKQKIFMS
# Sequence of Dihydroorotate dehydrogenase (quinone), mitochondrial (Plasmodium falciparum (isolate 3D7)) (Q08210 whole entry, looked up): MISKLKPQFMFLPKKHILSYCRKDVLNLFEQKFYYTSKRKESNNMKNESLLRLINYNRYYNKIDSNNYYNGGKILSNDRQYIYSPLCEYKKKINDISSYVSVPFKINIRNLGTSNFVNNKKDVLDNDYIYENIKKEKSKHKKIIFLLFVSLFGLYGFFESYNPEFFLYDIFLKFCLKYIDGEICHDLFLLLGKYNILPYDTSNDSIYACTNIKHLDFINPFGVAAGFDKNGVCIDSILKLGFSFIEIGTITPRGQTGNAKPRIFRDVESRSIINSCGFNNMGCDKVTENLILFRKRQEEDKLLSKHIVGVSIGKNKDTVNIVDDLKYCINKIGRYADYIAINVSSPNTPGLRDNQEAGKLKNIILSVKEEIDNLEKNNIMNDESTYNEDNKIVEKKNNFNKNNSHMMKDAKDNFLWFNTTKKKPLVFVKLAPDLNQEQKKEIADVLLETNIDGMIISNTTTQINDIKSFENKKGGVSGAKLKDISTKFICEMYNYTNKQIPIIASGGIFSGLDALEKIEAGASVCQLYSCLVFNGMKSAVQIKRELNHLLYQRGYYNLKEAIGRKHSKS
Structure (SMILES),z-score [1],z-score [2],z-score [3],composite z-score [4],z-score [5],z-score [6],z-score [7],z-score [8],z-score [9],composite z-score [10],composite z-score [11],composite z-score (XIP peptide (Xip251-270)),z-score [12],z-score [13],z-score [14],z-score [15]
O=C1O[C@H](c2ccccc2)[C@H](c2ccccc2)N2[C@H]1[C@@H](C(=O)Nc1nc3ccccc3s1)[C@]1(C(=O)Nc3ccc(C#CC4=CCCCC4)cc31)[C@H]2c1ccc(OCCO)cc1,0.281,1.63 (inactive),-0.543 (inactive),-3.03 (inactive),3.01 (inactive),1.46 (inactive),-0.154 (inactive),-0.686 (inactive),-0.496,-0.24,-0.172 (inactive),0.656,-0.985,-11.7 (active),0.0032 (inactive),-0.515 (inactive)
COC(=O)[C@@]1(Cc2ccc(F)cc2)[C@H]2c3cc(C(=O)N4CCCC4)n(CCc4ccc(OC)c(Br)c4)c3C[C@H]2CN1C(=O)c1ccccc1,-1.25,0.836 (inactive),-2.83 (inactive),-0.163 (inactive),1.07 (inactive),0.264 (inactive),-0.588 (inactive),0.123 (inactive),-4.16,0.183,-0.0505 (inactive),0.557,-1.58,-2.27 (inactive),-1.03 (inactive),-0.872 (inactive)
C=CCOC(=O)[C@@H]1[C@H]2C(=O)O[C@H](c3ccccc3)[C@H](c3ccccc3)N2[C@H](c2ccc(OCCOC(=O)[C@H]3C[C@H]4C(=O)N[C@@H](CCCC[N+](C)(C)C)C(=O)N4[C@H]3c3cccc(OCCO)c3)cc2)[C@@]12C(=O)Nc1ccc(I)cc12,-0.0059,1.68 (inactive),-1.05 (inactive),-0.483 (inactive),3.37 (inactive),1.12 (inactive),-0.708 (inactive),-1.23 (inactive),-0.521,0.104,1.31 (inactive),0.646,-1.82,1.38 (inactive),-0.118 (inactive),-0.176 (inactive)
O=C(N1CCCCC1)[C@]1(CCS(=O)(=O)c2ccccc2)N=C(c2ccc(OCCCO)cc2)O[C@@H]1c1ccccc1,0.0192,-0.678 (inactive),-2.49 (inactive),0.813 (inactive),-0.345 (inactive),0.525 (inactive),0.779 (inactive),-0.385 (inactive),-1.61,0.0257,1.29 (inactive),0.75,-2.79,-5.68 (inactive),-0.599 (inactive),-1 (inactive)
O=C1C[C@@](C(=O)O)(c2ccc([N+](=O)[O-])cc2)[C@@H](c2ccc(CO)cc2I)N1C1CCCCC1,0.0536,-5.06 (inactive),-1.62 (inactive),-1.68 (inactive),1.16 (inactive),-1.01 (inactive),1.39 (inactive),0.466 (inactive),-1.57,-0.289,-0.183 (inactive),0.553,-2.01,-6.2 (inactive),-0.195 (inactive),0.201 (inactive)
COCCOC(=O)N1C(=O)[C@@]2(c3cc(C#CCC(C(=O)OC)C(=O)OC)ccc31)[C@H](c1ccccc1OCCO)N1[C@H](c3ccccc3)[C@H](c3ccccc3)OC(=O)[C@H]1[C@@H]2C(=O)Nc1nc2ccccc2s1,0.513,-0.561 (inactive),0.951 (inactive),-1.19 (inactive),3.41 (inactive),-0.929 (inactive),1.28 (inactive),1.76 (inactive),0.599,-0.0785,0.83 (inactive),0.862,-1.53,3.51 (inactive),-0.5 (inactive),-0.31 (inactive)
Cn1c2c(c3ccccc31)C(=O)C1NC2C=CC1(C)C(=O)OCc1ccccc1 (centres undefined),0.0885,0.272 (inactive),-1.35 (inactive),-0.296 (inactive),-0.253 (inactive),-0.128 (inactive),-1.33 (inactive),-1.06 (inactive),-1.2,0.0546,-0.605 (inactive),-0.416,-0.502,-3.9 (inactive),-0.3 (inactive),-0.512 (inactive)
C=C(C)[C@@H]1CC=C(C(O)C2C=CC3C(=O)N(Cc4ccccc4)C(=O)C3N2n2cnnc2)CC1 (some centres undefined),-0.429,0.349 (inactive),-0.893 (inactive),-0.295 (inactive),0.878 (inactive),-0.616 (inactive),0.518 (inactive),-0.66 (inactive),-0.334,1.74,-0.137 (inactive),0.3,-1.03,-1.35 (inactive),-0.0789 (inactive),0.265 (inactive)
[N-]=[N+]=NCc1ccccc1C[C@]1(C(=O)NCC(O)CO)COC(c2ccc(OCCCO)cc2)=N1 (some centres undefined),0.0117,-1.46 (inactive),-2.31 (inactive),0.0291 (inactive),0.19 (inactive),-0.325 (inactive),-0.0949 (inactive),0.0564 (inactive),-0.902,-0.163,0.54 (inactive),0.376,-2.04,-4.94 (inactive),-0.0874 (inactive),-0.341 (inactive)
C=CCN1C(=O)[C@]2(Cc3ccccc31)N=C(c1ccc(OCCCO)cc1)O[C@@H]2c1ccccc1,-1.05,-2.22 (inactive),-1.48 (inactive),-0.699 (inactive),0.134 (inactive),0.821 (inactive),-1.3 (inactive),-0.802 (inactive),-1.33,-0.0062,0.526 (inactive),0.791,-2.07,-4.97 (inactive),-0.149 (inactive),0.0449 (inactive)
C=C[C@H](C)[C@H](OC(=O)Nc1ccc(OC)cc1)c1ccc(O)c2ccccc12,-0.475,-18.5 (active),-2.68 (inactive),-1.79 (inactive),0.908 (inactive),-17 (active),0.405 (inactive),-0.0111 (inactive),-2.21,-0.003,0.79 (inactive),-0.147,-0.767,-4.27 (inactive),-0.33 (inactive),-0.382 (inactive)
CN(C)CCCCNC(=O)[C@@H]1C[C@@H]2C(=O)N[C@@H](CCCCN)C(=O)N2[C@@H]1c1cccc(OCCO)c1,0.0914,-0.191 (inactive),-0.332 (inactive),-0.318 (inactive),0.836 (inactive),-0.147 (inactive),-0.383 (inactive),-1 (inactive),-0.165,-0.32,0.388 (inactive),0.566,-0.114,-3.47 (inactive),-0.833 (inactive),-0.838 (inactive)
C=C(CCCC)/C(=C/C[C@@H](OC(=O)c1ccncc1)c1ccc(CO)o1)c1cc(C(=O)OC)ccc1OC,0.116,-0.973 (inactive),-0.864 (inactive),-5.02 (inactive),0.847 (inactive),-0.513 (inactive),1.15 (inactive),0.84 (inactive),-0.466,0.508,0.611 (inactive),0.83,-0.519,-3.68 (inactive),-0.762 (inactive),-1.65 (inactive)
C/C=C/[C@H](CCn1cc([C@H](O)c2ccccc2)nn1)[Si](C)(C)c1ccc(OC)cc1,0.0881,-0.289 (inactive),0.183 (inactive),-0.393 (inactive),0.626 (inactive),0.15 (inactive),0.265 (inactive),-0.0867 (inactive),-0.187,-0.0936,-0.0661 (inactive),0.634,1.03,-5.59 (inactive),-0.131 (inactive),-0.28 (inactive)
CN(C)CCCC[C@@H]1NC(=O)[C@@H]2C[C@H](C(=O)NCCCCCN)[C@H](c3ccc(O)cc3)N2C1=O,-0.24,-0.235 (inactive),-0.507 (inactive),-1.33 (inactive),-0.0491 (inactive),-0.361 (inactive),0.591 (inactive),1.09 (inactive),-0.948,-0.134,0.633 (inactive),0.433,0.336,-1.21 (inactive),-0.538 (inactive),-0.472 (inactive)
CCCNC(=O)[C@@]1(c2ccc([N+](=O)[O-])cc2)CC(=O)N(CC23CC4CC(CC(C4)C2)C3)[C@@H]1c1ccc(CO)cc1I,-2.95,0.285 (inactive),-3.47 (inactive),0.286 (inactive),0.32 (inactive),1.34 (inactive),-0.643 (inactive),0.198 (inactive),-4.07,-0.0749,1.18 (inactive),0.59,-1.55,-3.75 (inactive),-0.28 (inactive),-0.51 (inactive)
O=C(NCc1ccccc1)[C@@H]1c2ccccc2C(=O)N(Cc2cc(F)cc(C(F)(F)F)c2)[C@H]1c1ccc(CO)cc1,-0.745,-0.633 (inactive),-0.569 (inactive),0.131 (inactive),0.472 (inactive),-0.517 (inactive),0.771 (inactive),0.675 (inactive),0.127,-0.0207,0.818 (inactive),0.941,-0.0341,-2.88 (inactive),-1.07 (inactive),-1.29 (inactive)
CCN(CC)c1ccc(N2CC=CC34O[C@@H]5C=CCOC(=O)[C@@H]5[C@H]3C(=O)N(CCCCCO)[C@@H]4C2=O)cc1 (some centres undefined),0.34,0.0663 (inactive),1.08 (inactive),0.618 (inactive),-0.193 (inactive),-0.272 (inactive),0.831 (inactive),0.349 (inactive),0.225,0.532,0.614 (inactive),-0.982,-0.232,-5.05 (inactive),-0.23 (inactive),-0.33 (inactive)
C=CCNC(=O)[C@@H]1[C@H]2C(=O)O[C@H](c3ccccc3)[C@H](c3ccccc3)N2[C@H](c2ccccc2OCCO)[C@@]12C(=O)N(C(=O)OCCOC)c1ccc(C#CCC(C(=O)OC)C(=O)OC)cc12,0.865,2.2 (inactive),-1.69 (inactive),-2.24 (inactive),3.54 (inactive),1.62 (inactive),0.275 (inactive),-0.418 (inactive),-0.11,0.666,2.28 (inactive),0.878,-2.14,-0.757 (inactive),0.071 (inactive),0.361 (inactive)
